The record followed here is PubChem BioAssay AID2014 (Sanford-Burnham Center for Chemical Genomics, 2009).

The experiment concerns the target Polyadenylate-binding protein 1 (Homo sapiens) (UniProt P11940). As to the kind of experiment: blockers of PABP interaction with poly(A) – biochemical, fluorescence polarization, uHTS, primary screen (AID 2014).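 Note: calls also rest on retests at 20 µM and on dose response follow-up.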 The conditions noted are these: PABP-poly(A) RNA binding, stronger effect = higher value.

In all, about 290,000 compounds went through this assay and about 3,000 (1%) were called active. The rule behind the calls is not given here. Shown is part of a subset that was picked to be rich in actives.

Chain of Polyadenylate-binding protein 1 (Homo sapiens) (P11940 whole entry, looked up): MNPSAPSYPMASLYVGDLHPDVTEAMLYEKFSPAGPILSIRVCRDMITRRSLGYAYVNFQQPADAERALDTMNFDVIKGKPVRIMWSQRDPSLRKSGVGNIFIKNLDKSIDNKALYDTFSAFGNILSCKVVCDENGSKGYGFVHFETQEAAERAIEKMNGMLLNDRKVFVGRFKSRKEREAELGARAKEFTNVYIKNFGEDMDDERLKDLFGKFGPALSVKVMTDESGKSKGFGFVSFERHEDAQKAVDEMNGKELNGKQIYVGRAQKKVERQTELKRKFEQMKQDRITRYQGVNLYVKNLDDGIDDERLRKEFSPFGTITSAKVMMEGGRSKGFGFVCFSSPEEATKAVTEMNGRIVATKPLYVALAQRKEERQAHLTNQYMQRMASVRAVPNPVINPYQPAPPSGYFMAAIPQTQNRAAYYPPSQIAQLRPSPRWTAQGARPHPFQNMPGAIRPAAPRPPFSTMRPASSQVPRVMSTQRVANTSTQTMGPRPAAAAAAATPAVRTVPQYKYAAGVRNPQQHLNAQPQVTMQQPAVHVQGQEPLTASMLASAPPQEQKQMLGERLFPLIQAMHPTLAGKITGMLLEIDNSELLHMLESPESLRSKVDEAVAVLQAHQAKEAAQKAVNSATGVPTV

Regarding `CC1(C(=O)NCCc2c[nH]c3ccccc23)C=CC2(CCCCC2)N1C(=O)c1ccccc1` (stereo not given), under “at 35 µM”, the inhibition is 4.3% (inactive). As for `CCOC(=O)c1c(C)[nH]c(C2=NNC(=NC(C)COC)SC2)c1C` (stereo not given), the inhibition by setting is: (at 35 µM) 50.4% (active); (confirmation repeats, at 20 µM) 104%. In the case of `COc1cc(C(=O)N2CCN(C3CCC(C)CC3)CC2)cc(OC)c1OC` (stereo not given), the inhibition (at 35 µM) is 7.5% (inactive). As to `O=C(CCNS(=O)(=O)c1cccs1)N1CCN(c2ccc(F)cc2)CC1`, the inhibition (at 35 µM) is 2.5% (inactive). For the compound `O=C(CCS(=O)(=O)c1ccc(Br)cc1)NCCc1ccc(Cl)cc1`, the inhibition (at 35 µM) is 19.8% (inactive) and the inhibition (confirmation repeats, at 20 µM) was determined as 10.6%. In the case of `CC(C(=O)NCCc1ccc(S(N)(=O)=O)cc1)N1C(=O)CC(C)(C)Sc2ccccc21` (stereo not given), the inhibition (at 35 µM) is -1.3% (inactive).

`O=C(c1cccs1)N(C(=O)c1cccs1)c1ccccn1`: the inhibition (at 35 µM) was 0.2% (inactive). Regarding `Cc1cc(C)c2nc(NC(=O)C3CCCO3)sc2c1` (stereo not given), the inhibition (at 35 µM) was -13.4% (inactive). The same measure, in the same setting: then `O=C(N/N=C/c1ccccc1O)/C(=C/c1ccccc1)CCO`, with -0.9% (inactive). For `O=C1CCCC(O)=C1N=Nc1ccc(S(=O)(=O)N2CCOCC2)cc1`, the inhibition (at 35 µM) is 14.4% (inactive). The same measure, in the same setting: under `Cc1cccc(OCC(O)Cn2c(N3CCCCC3)nc3c2c(=O)[nH]c(=O)n3C)c1` (stereo not given) stands -7.3% (inactive). As for `O=c1nc2s/c(=C\c3ccco3)c(=O)n2nc1Cc1ccccc1`, the inhibition (at 35 µM) was 75.7% (active).

As for `COc1cc(CO)ccc1OCC(=O)Nc1cccc2ccccc12`, where the note is “at 35 µM”, the inhibition was -6.9% (inactive). `Cc1cccc(-c2c(NC(=O)c3ccco3)oc3ccc(Cl)cc3c2=O)c1`: the inhibition (at 35 µM) is -6.1% (inactive). The same measure, in the same setting: then `CCOC(=O)C1(Cc2cccc(OC)c2)CCCN(C(=O)CCSC)C1` (stereo not given), with 15.2% (inactive). On the same count and under the same terms, under `Cc1cccc(N=C2NC(=O)/C(=C/c3cn(C)c4ccccc34)S2)c1` stands -3.5% (inactive). With `Cc1ccc(Nc2nc(Cl)c(C=O)s2)cc1`, the inhibition reads like this: (at 35 µM) 40.3% (inactive); (confirmation repeats, at 20 µM) 44.5%. In the case of `Cc1ccc2sc(N(CCN(C)C)C(=O)/C=C/c3cccs3)nc2c1C`, the inhibition (at 35 µM) was -1.9% (inactive). Same read-out and setting: under `Cc1cc2ccccn2c1C(=O)c1cccc(F)c1` stands 2.5% (inactive). As for `CC1CCCCC1NC(=O)CCS(=O)(=O)c1ccc2c(c1)NC(=O)CO2` (stereo not given), the inhibition (at 35 µM) was 3.9% (inactive). As for `Cn1c2ccccc2c(=O)c2c(=O)n(Cc3ccco3)c(COc3ccccc3)nc21`, the inhibition by setting is: (at 35 µM) 1.9% (active); (confirmation repeats, at 20 µM) 54.5%. Take `COc1ccccc1NC(=O)CSc1nnc(C)n1CC1CCCO1` (stereo not given): for the setting “at 35 µM”, the inhibition was 9.2% (inactive). The same measure, in the same setting: then `Cc1ccc(S(=O)(=O)N2CC(C)N(S(C)(=O)=O)C2)cc1` (stereo not given), with 2% (inactive); and `O=C(OCC1O[C@@H](OC(=O)c2cc(O)c(O)c(O)c2)[C@@H](OC(=O)c2cc(O)c(O)c(O)c2)[C@@H](OC(=O)c2cc(O)c(O)c(O)c2)[C@@H]1OC(=O)c1cc(O)c(O)c(O)c1)c1cc(O)c(O)c(O)c1` (stereo not given in full), with 88.2% (active); and `Cn1c(-c2ccco2)nc2cc3ccccc3cc21`, with 4% (inactive). Turning to `Cc1nc(SCC(=O)NC2CCCC2)[nH]c(=O)c1C`, under “at 35 µM”, the inhibition was 3.8% (inactive). On the same count and under the same terms, under `CSc1ncc(C(=O)NCCCc2ccccc2)c(C)n1` stands -4.6% (inactive). Consider `Cc1ccc(N2CCN(C(=O)c3cccs3)CC2)c(C)c1`, for which the inhibition (at 35 µM) was 3.2% (inactive). For the compound `COCCn1c(N)c(N(Cc2ccccc2)C(=O)C2CCCCC2)c(=O)[nH]c1=O`, the inhibition (at 35 µM) is 4.9% (inactive). On to `Cc1cnc(C)c(N2CCN(C(=O)C3CCC(=O)N(CCc4cccc(F)c4)C3)CC2)n1` (stereo not given), for which the inhibition (at 35 µM) was 4.1% (inactive). Still for that read-out and setting: then `Fc1cccc(Cl)c1CSc1ccc(-c2ccco2)nn1`, with -6.6% (inactive); and `O=C(COc1ccc(Cl)cc1)Nc1ccccc1CO`, with 4.7% (inactive); and `CCOC(=O)N1CCC(N2Cc3cccc(C(=O)Nc4c(C)cccc4CC)c3C2=O)CC1`, with -4.1% (inactive). On to `Cc1nc(N2CCOCC2)sc1C(=O)NN`, for which, where the note is “at 35 µM”, the inhibition was 18.5% (inactive). For the compound `NS(=O)(=O)c1ccc(NC(=S)N2CCCC2)cc1`, the inhibition (at 35 µM) was 28.2% (active) and the inhibition (confirmation repeats, at 20 µM) was determined as 50.5%. In the case of `Cc1cc(C(=O)CSc2nc(N)cc(=O)[nH]2)c(C)n1Cc1ccco1`, for the setting “at 35 µM”, the inhibition is 10.5% (inactive). The same measure, in the same setting: then `COc1ccc(-c2nn(-c3ccccc3)cc2/C=C2/SC(=S)N(CCCC(=O)O)C2=O)c(C)c1`, with 4.8% (inactive); and `O=C1CCN(CCc2ccccc2)CCN1CCOc1ccccc1`, with 7.2% (inactive). On to `Cc1cccc(N2CCN(C(=O)/C=C/c3ccco3)CC2)c1C`, for which the inhibition reads like this: (at 35 µM) -10.7% (active); (confirmation repeats, at 20 µM) 96.7%.

Regarding `CCN(CC(=O)NCc1cccs1)C(=O)c1cccc(S(=O)(=O)Nc2ccccc2OC)c1`, the inhibition by setting is: (at 35 µM) 60.4% (active); (confirmation repeats, at 20 µM) 70.6%.

For `O=C(NC1CC1)C(Cc1ccccc1)NS(=O)(=O)c1ccccc1F` (stereo not given), the inhibition (at 35 µM) was -3.9% (inactive). In the case of `COc1ccc(Cl)cc1NC(=O)c1cccc(N2C(=O)C3CC=CCC3C2=O)c1` (stereo not given), the inhibition (at 35 µM) is -3.5% (inactive). `c1ccc(CSc2nnc(-c3ccco3)c(-c3ccco3)n2)cc1`: for the setting “at 35 µM”, the inhibition was 74.8% (active). On the same count and under the same terms, then `Cc1ccc(C2SCC(=O)N2c2ccccc2)cc1` (stereo not given), with -0.7% (inactive). Turning to `COc1ccc(/C=N/OCc2ccccc2C#N)c(OC)c1`, the inhibition (at 35 µM) was 12.1% (inactive).

With `CCCN(c1ccc(C)cc1)c1nc(=O)c2cccnc2s1`, under “at 35 µM”, the inhibition was 71.4% (active). For `Cc1nnc(NC(=O)/C=C/c2ccco2)s1`, the inhibition (at 35 µM) was -3.5% (inactive) and the inhibition (confirmation repeats, at 20 µM) came to 8.4%.

As usually defined, the inhibition is the drop in the measured response relative to a control, in per cent.
